Results: PubChem BioAssay (NCI)
Compounds without any hit were thinned out: in the full panel of roughly 79,000, 15% have a hit. Unmarked numbers belong to inactive results. The source made the active and inactive calls. Cut-off read from the data, not from the text of the source: active = growth inhibition above about 70%; inactive = the rest.

Assay: NCI Yeast Anticancer Drug Screen. Data for the rad18 strain (AID 177)
Details: S. cerevisiae rad18 mutant growth inhibition, hits give high values
Method: Growth inhibition of yeast strains with defined genetic alterations is measured as a screen for potential anti-cancer activity. Selected strains with alterations in DNA damage repair or cell cycle control were exposed to compounds and growth inhibition was measured relative to vehicle treated controls. The strain used in this assay is rad18

O=c1cccccc1[O-].O=c1cccccc1[O-].O=c1cccccc1[O-].[Eu+3]
growth inhibition (at 1.2 µM): 3%
growth inhibition (at 3.7 µM): 15%
growth inhibition (at 11.0 µM): 42%
growth inhibition (at 33.0 µM): 98% (active)
growth inhibition (at 100.0 µM): 97% (active)

Cc1cccc(/C=N/NC(=S)NC2CCCCC2)n1
growth inhibition (at 1.2 µM): -5%
growth inhibition (at 3.7 µM): -4%
growth inhibition (at 11.0 µM): 3%
growth inhibition (at 33.0 µM): 20%
growth inhibition (at 100.0 µM): 19%

O=C(Cc1ccccc1)NN1C(=O)C(Cl)C1c1cc(Br)cc(Br)c1O (stereo not given)
growth inhibition (at 1.2 µM): 5%
growth inhibition (at 3.7 µM): 27%
growth inhibition (at 11.0 µM): 88% (active)
growth inhibition (at 33.0 µM): 91% (active)
growth inhibition (at 100.0 µM): 84% (active)

CCOC(=O)C(Cc1c2ccccc2cc2ccccc12)(NC(C)=O)C(=O)OCC
growth inhibition (at 1.2 µM): -5%
growth inhibition (at 3.7 µM): -1%
growth inhibition (at 11.0 µM): -1%
growth inhibition (at 33.0 µM): 0%
growth inhibition (at 100.0 µM): 3%

CC1=CC(=O)C=CC1=Nc1cc(Cl)c(O)c(Cl)c1
growth inhibition (at 1.2 µM): -11%
growth inhibition (at 3.7 µM): -10%
growth inhibition (at 11.0 µM): -9%
growth inhibition (at 33.0 µM): 60%
growth inhibition (at 100.0 µM): 91% (active)

NC(=S)N/N=C1\c2ccccc2CCC1CCC1(O)CCc2ccccc2C1=O (stereo not given)
growth inhibition (at 1.2 µM): 52%
growth inhibition (at 3.7 µM): 50%
growth inhibition (at 11.0 µM): 63%
growth inhibition (at 33.0 µM): 86% (active)
growth inhibition (at 100.0 µM): 81% (active)

CCN(CC)C(=S)N/N=C(\C)c1ccccc1O
growth inhibition (at 1.2 µM): 18%
growth inhibition (at 3.7 µM): 9%
growth inhibition (at 11.0 µM): 29%
growth inhibition (at 33.0 µM): 97% (active)
growth inhibition (at 100.0 µM): 98% (active)

COc1ccc(/C=C2\SC(=S)N(/C=C3\C(=O)N(c4ccccc4)N=C3C)C2=O)cc1OC
growth inhibition (at 1.2 µM): 5%
growth inhibition (at 3.7 µM): 17%
growth inhibition (at 11.0 µM): 37%
growth inhibition (at 33.0 µM): 68%
growth inhibition (at 100.0 µM): 74% (active)
